Data on nine compounds can be found in PubChem BioAssay (NCI).

Compounds without any hit were thinned out: in the full panel of roughly 79,000, 15% have a hit. Values without a mark were called inactive. Calls of active or inactive are those of the source. Rule as the data show it: active = growth inhibition above about 70%; inactive = the rest.

Assay [1] in a line: NCI Yeast Anticancer Drug Screen. Data for the rad50 strain (AID 155).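 Also: 0% = growth of vehicle-only cultures of the same strain.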 The settings on record: S. cerevisiae rad50 strain growth inhibition, hits give high values. Summed up:
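DNA repair mutant yeast, compound exposure, growth read-out; inhibition is taken relative to vehicle.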

Assay [2] can be described thus: NCI Yeast Anticancer Drug Screen. Data for the mec2-1 strain (AID 157). The settings on record: S. cerevisiae mec2-1 strain, hits give high values. Summed up: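 Using mec2-1 yeast: add compound, measure growth, express inhibition versus vehicle-treated cultures.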
Assay [3] is described as follows: NCI Yeast Anticancer Drug Screen. Data for the sgs1 mgt1 strain (AID 161).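 Also: 0% = growth of cultures given vehicle only.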 The conditions noted are these: S. cerevisiae sgs1 mgt1 strain, hits give high values. The method, boiled down:
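Percent growth inhibition was derived by comparing compound-exposed mutant yeast with vehicle-exposed cultures. The strain carries alterations in DNA damage repair.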

Assay [4] can be described thus: NCI Yeast Anticancer Drug Screen. Data for the cln2 rad14 strain (AID 165).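 Also: 0% = growth equal to vehicle treated cultures.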 The settings on record: S. cerevisiae cln2 rad14 strain, hits give high values. Summed up: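 Yeast strain cln2 rad14, bearing defects in cell cycle control and DNA repair, serves as the test system; values reflect growth inhibition compared with vehicle.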
Assay [5] in a line: NCI Yeast Anticancer Drug Screen. Data for the bub3 strain (AID 167). The settings on record: S. cerevisiae bub3 mutant strain, hits give high values. Summed up:
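In this screen, a yeast mutant lacking normal mitotic checkpoint function is challenged with compound. Relative growth versus vehicle gives the inhibition value.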

Assay [6] can be described thus: NCI Yeast Anticancer Drug Screen. Data for the mlh1 rad18 strain (AID 175). The settings on record: S. cerevisiae mlh1 rad18 strain growth inhibition, hits give high values. Summed up:
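Steps: expose repair-defective yeast to compound; measure growth; express inhibition against vehicle-treated controls.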

Where [7] appears, read: at 5.0 µM (retest, dose inferred, filed as 0.5).
Where [8] appears, read: at 50.0 µM (retest, dose inferred, filed as 5.0).

For `O=C(O)/C=C/CCC1SCC2NC(=O)NC21` (configuration not stated), the growth inhibition is 96% (active) in assay [1] (setting [7]); 96% (active) in assay [1] (setting [8]); 80.3% (active) in assay [1] (at 50.0 µM); 98% (active) in assay [2] (setting [7]); 97% (active) in assay [2] (setting [8]); 84.2% (active) in assay [2] (at 50.0 µM). Further, the growth inhibition in assay [3] (setting [7]) is 96% (active); in assay [3] (setting [8]), 96% (active); in assay [3] (at 50.0 µM) it was 88.3% (active); in assay [4] (setting [7]) it was 94% (active); in assay [4] (setting [8]), 95% (active); in assay [4] (at 50.0 µM) it was 84% (active). The growth inhibition in assay [5] (setting [7]) is 97% (active); in assay [5] (setting [8]) it was 97% (active); in assay [5] (at 50.0 µM) it was 87.5% (active); in assay [6] (setting [7]), 96% (active); in assay [6] (setting [8]), 96% (active); in assay [6] (at 50.0 µM), 83% (active).

Consider `CCOC(=O)CC[P+](Cc1ccccc1)(c1ccccc1)c1ccccc1`, for which the growth inhibition in assay [1] (setting [7]) is -32%; in assay [1] (setting [8]) it was 14%; in assay [1] (at 50.0 µM), 64.9%; in assay [2] (setting [7]), 0%; in assay [2] (setting [8]) it was 0%; in assay [2] (at 50.0 µM), -1.5%. Also, the growth inhibition in assay [3] (setting [7]) was 2%; in assay [3] (setting [8]), 3%; in assay [3] (at 50.0 µM) it was 12.7%; in assay [4] (setting [7]), 4%; in assay [4] (setting [8]) it was -2%; in assay [4] (at 50.0 µM), -15.4%. The growth inhibition was 1% in assay [5] (setting [7]); 4% in assay [5] (setting [8]); 18.4% in assay [5] (at 50.0 µM); 7% in assay [6] (setting [7]); 21% in assay [6] (setting [8]); 11% in assay [6] (at 50.0 µM).

Consider `CC(=O)Oc1cccc2c(C(=O)CCl)ccnc12`, for which the growth inhibition is 87% (active) in assay [1] (setting [7]); 99% (active) in assay [1] (setting [8]); 99.1% (active) in assay [1] (at 50.0 µM); 86% (active) in assay [2] (setting [7]); 99% (active) in assay [2] (setting [8]); 95% (active) in assay [2] (at 50.0 µM). Moreover, the growth inhibition is 96% (active) in assay [3] (setting [7]); 99% (active) in assay [3] (setting [8]); 99.2% (active) in assay [3] (at 50.0 µM); 15% in assay [4] (setting [7]); 99% (active) in assay [4] (setting [8]); 92% (active) in assay [4] (at 50.0 µM). Moreover, the growth inhibition in assay [5] (setting [7]) was 90% (active); in assay [5] (setting [8]) it was 18%; in assay [5] (at 50.0 µM), 95.3% (active); in assay [6] (setting [7]), 73% (active); in assay [6] (setting [8]), 99% (active); in assay [6] (at 50.0 µM), 98.8% (active).

Take `CCOC(=O)/C=C(/Cl)C(=O)OCC`: the growth inhibition was 12% in assay [1] (setting [7]); 98% (active) in assay [1] (setting [8]); 98.5% (active) in assay [1] (at 50.0 µM); 5% in assay [2] (setting [7]); 99% (active) in assay [2] (setting [8]); 99.4% (active) in assay [2] (at 50.0 µM). Besides, the growth inhibition in assay [3] (setting [7]) was 7%; in assay [3] (setting [8]) it was 98% (active); in assay [3] (at 50.0 µM) it was 99.5% (active); in assay [4] (setting [7]), 1%; in assay [4] (setting [8]), 99% (active); in assay [4] (at 50.0 µM) it was 99% (active). The growth inhibition is 18% in assay [5] (setting [7]); 99% (active) in assay [5] (setting [8]); 99.2% (active) in assay [5] (at 50.0 µM); 6% in assay [6] (setting [7]); 99% (active) in assay [6] (setting [8]); 99.1% (active) in assay [6] (at 50.0 µM).

`NC1=NC2=C(CCCC2)C(c2cccs2)S1` (configuration not stated): the growth inhibition in assay [1] (setting [7]) is 57%; in assay [1] (setting [8]), 82% (active); in assay [1] (at 50.0 µM) it was 65.8%; in assay [2] (setting [7]) it was 39%; in assay [2] (setting [8]), 78% (active); in assay [2] (at 50.0 µM) it was 32.4%. Besides, the growth inhibition in assay [3] (setting [7]) is 76% (active); in assay [3] (setting [8]), 87% (active); in assay [3] (at 50.0 µM), 75.7% (active); in assay [4] (setting [7]) it was 45%; in assay [4] (setting [8]), 49%; in assay [4] (at 50.0 µM), 37%. Also, the growth inhibition in assay [5] (setting [7]) was 38%; in assay [5] (setting [8]) it was 74% (active); in assay [5] (at 50.0 µM) it was 61.7%; in assay [6] (setting [7]), 61%; in assay [6] (setting [8]), 92% (active); in assay [6] (at 50.0 µM), 60.6%.

As for `N=C(N)SCc1nc(-c2ccc(Cl)cc2)no1`, the growth inhibition in assay [1] (setting [7]) is 18%; in assay [1] (setting [8]), 77% (active); in assay [1] (at 50.0 µM), 94.3% (active); in assay [2] (setting [7]), 8%; in assay [2] (setting [8]) it was 57%; in assay [2] (at 50.0 µM) it was 87.5% (active). The growth inhibition was 0% in assay [3] (setting [7]); 78% (active) in assay [3] (setting [8]); 90.1% (active) in assay [3] (at 50.0 µM); 0% in assay [4] (setting [7]); 61% in assay [4] (setting [8]); 70% (active) in assay [4] (at 50.0 µM). Further, the growth inhibition in assay [5] (setting [7]) was -4%; in assay [5] (setting [8]), 72% (active); in assay [5] (at 50.0 µM), 94% (active); in assay [6] (setting [7]), -10%; in assay [6] (setting [8]), 64%; in assay [6] (at 50.0 µM), 84.9% (active).

`NC1c2ccccc2-c2ccc([N+](=O)[O-])cc21` (configuration not stated): the growth inhibition was 12% in assay [1] (setting [7]); -2% in assay [1] (setting [8]); 40% in assay [1] (at 50.0 µM); 4% in assay [2] (setting [7]); -24% in assay [2] (setting [8]); -7.35% in assay [2] (at 50.0 µM). Moreover, the growth inhibition was 4% in assay [3] (setting [7]); 35% in assay [3] (setting [8]); 26.6% in assay [3] (at 50.0 µM); -24% in assay [4] (setting [7]); -4% in assay [4] (setting [8]); -9.3% in assay [4] (at 50.0 µM). Also, the growth inhibition is 1% in assay [5] (setting [7]); 3% in assay [5] (setting [8]); -12.2% in assay [5] (at 50.0 µM); 14% in assay [6] (setting [7]); 38% in assay [6] (setting [8]); 39.9% in assay [6] (at 50.0 µM).

With `CC(C)Cc1cc(O)cc2ccccc12`, the growth inhibition is 4% in assay [1] (setting [7]); 98% (active) in assay [1] (setting [8]); 98.9% (active) in assay [1] (at 50.0 µM); 5% in assay [2] (setting [7]); 99% (active) in assay [2] (setting [8]); 99.2% (active) in assay [2] (at 50.0 µM). The growth inhibition is 3% in assay [3] (setting [7]); 98% (active) in assay [3] (setting [8]); 98.5% (active) in assay [3] (at 50.0 µM); 2% in assay [4] (setting [7]); 97% (active) in assay [4] (setting [8]); 98.4% (active) in assay [4] (at 50.0 µM). Further, the growth inhibition was 5% in assay [5] (setting [7]); 99% (active) in assay [5] (setting [8]); 98.5% (active) in assay [5] (at 50.0 µM); 0% in assay [6] (setting [7]); 98% (active) in assay [6] (setting [8]); 98.8% (active) in assay [6] (at 50.0 µM).

Turning to `CCOC(=O)Cc1csc(/C=C/c2ccc(OC)c(OC)c2)n1`, the growth inhibition in assay [1] (setting [7]) was -15%; in assay [1] (setting [8]) it was 8%; in assay [1] (at 50.0 µM) it was 17.2%; in assay [2] (setting [7]) it was -1%; in assay [2] (setting [8]), 20%; in assay [2] (at 50.0 µM) it was 11.8%. Also, the growth inhibition in assay [3] (setting [7]) is -13%; in assay [3] (setting [8]), 14%; in assay [3] (at 50.0 µM) it was 6.9%; in assay [4] (setting [7]), 3%; in assay [4] (setting [8]), 37%; in assay [4] (at 50.0 µM) it was -37.2%. The growth inhibition in assay [5] (setting [7]) is 7%; in assay [5] (setting [8]), 8%; in assay [5] (at 50.0 µM), -12.7%; in assay [6] (setting [7]), 1%; in assay [6] (setting [8]), 18%; in assay [6] (at 50.0 µM) it was 21.4%.
